The entries come from a sample that favours hits as a whole.
LmPK inh – qHTS Assay for Inhibitors of Leishmania Mexicana Pyruvate Kinase (LmPK); hit rate 0.37% among 290,000; purified LmPK, Kinase-Glo ATP luminescence, 1 h; Q27686; Potency, µM (doses to about 57.5 µM), inactives show top-dose activity change, negative = inhibition, hits mostly inhibitors; note: potency is the fitted concentration of half-maximal effect; % is set by controls: 0 for no effect and ±100 for the full control effect
Target sequence (Q27686 whole entry, looked up): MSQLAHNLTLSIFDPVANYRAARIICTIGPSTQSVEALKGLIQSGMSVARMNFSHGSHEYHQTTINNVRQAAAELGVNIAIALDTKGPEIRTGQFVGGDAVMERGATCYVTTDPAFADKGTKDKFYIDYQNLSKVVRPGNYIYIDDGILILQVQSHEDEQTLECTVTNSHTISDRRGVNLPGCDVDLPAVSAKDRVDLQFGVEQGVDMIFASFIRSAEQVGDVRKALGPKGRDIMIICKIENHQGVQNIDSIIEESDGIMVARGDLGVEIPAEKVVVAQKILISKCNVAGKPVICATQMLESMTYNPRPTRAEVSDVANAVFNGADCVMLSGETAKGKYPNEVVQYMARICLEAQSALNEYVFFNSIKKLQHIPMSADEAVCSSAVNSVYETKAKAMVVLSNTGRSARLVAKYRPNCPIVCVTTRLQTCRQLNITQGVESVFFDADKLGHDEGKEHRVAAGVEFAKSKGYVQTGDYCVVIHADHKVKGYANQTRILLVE
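Pyruvate kinase activity monitored as ATP production (luciferase luminescence). Conditions: 0.1 nM enzyme, 0.5 mM PEP, 0.1 mM ADP, 1 h, RT; normalized against uninhibited and no-enzyme wells.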
Sm TGR block – qHTS Assay for the Inhibitors of Schistosoma Mansoni Peroxiredoxins | hit rate 3% among 360,000 | Schistosoma mansoni thioredoxin glutathione reductase (TGR), Q962Y6 | purified TGR, DTNB reduction, TNB absorbance 405 nm | Potency, µM (top dose mostly 114 µM), inactives show at the highest dose activity change, negative = inhibition, usual class: inhibitors; note: potency is the fitted concentration of half-maximal effect; % is set by controls: 0 for no effect and ±100 for the full control effect; nearly all actives have a fitted effect of over 60% in size
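TGR 20 nM + NADPH 100 uM (dispensed conc.), cpd preinc 15 min RT; start with NADPH (500 uM addition) then DTNB (15 mM addition). Kinetic TNB absorbance, 405 nm filter. Four-parameter Hill fit across titration.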
FBPA Giardia inh – qHTS Assay for Inhibitors of Fructose-1,6-bisphosphate Aldolase from Giardia Lamblia | A8B2U2 | purified Giardia FBPA | Potency, µM (top dose mostly 59.6 µM), without a hit: at the top dose activity, negative = inhibition, usual class: inhibitors | hit rate 0.71% among 290,000 | AID 2451, 2010; note: potency is the fitted concentration of half-maximal effect; % is set by controls: 0 for no effect and ±100 for the full control effect; nearly all actives have a fitted effect of over 55% in size
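40 nM FBPA preincubated 10 min at RT with compound (up to 57.5 uM final), then substrate plus GAPDH/TPI/NAD/arsenate coupling and diaphorase/resazurin added. Fluorescence read after 20 min at RT, 525/598 nm.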
Cycloheximide cs – Cycloheximide Counterscreen for Small Molecule Inhibitors of Shiga Toxin. cell reporter, cycloheximide protein synthesis inhibition counterscreen. max response, %. hit rate 12% among 300,000. AID 2314, 2010; in the data active = max response mostly above about 13%, no sharp cut-off; inactive = mostly below about 14%; note: read at 38.3 µM for the half of the compounds with a filed dose; 0% is about no effect
TbPYK inhibitor – qHTS of Trypanosoma Brucei Inhibitors | hit rate 0.12% among 410,000 | pyruvate kinase (Trypanosoma brucei), Q57TT1 | Potency, µM (titrated, usually from 76.8 µM), for inactives: top-dose activity, negative = inhibition, most hits filed as inhibitors | TbPYK enzyme, Kinase-Glo Plus ATP luminescence, 45 min; note: potency is the fitted concentration of half-maximal effect; % is set by controls: 0 for no effect and ±100 for the full control effect; nearly all actives have a fitted effect of over 50% in size
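Assay buffer: 50 mM TEA pH 7.2, 100 mM KCl, 10 mM MgCl2, 0.05% BSA, 0.01% Tween-20. Pyruvate kinase from T. brucei plus substrate met compound, then ADP (130 uM final). Luminescence was read post 45 min RT.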
Shiga inhibitor – A qHTS for Small Molecule Inhibitors of Shiga Toxin. hit rate 9.2% among 290,000. inhibition, % at 38.7 µM. Vero cells, Shiga toxin protein synthesis inhibition reporter; in the data active = inhibition mostly above about 28%, no sharp cut-off; inactive = mostly below about 43%; note: 0% is about no effect
* = called active by the depositor; ? = inconclusive; nt = not tested or not shown; [ ] = remark or other dose. Unless noted, calls come from the whole dose curve; as a rule, active = well fitted curve in the direction sought with a large enough effect; inconclusive = small, poorly fitted or top-dose-only effect, or another doubt; inactive = no such curve, though single readings can be large; an effect the other way counts as inactive or inconclusive.

SMILES	LmPK inh	Sm TGR block	FBPA Giardia inh	Cycloheximide cs	TbPYK inhibitor	Shiga inhibitor
c1ccc(-c2n[nH]c3c2oc2ccccc23)cc1	nt	nt	-5.6%	53.0*	nt	72.2*
C=C(C)[C@H]1CC=C(CO)CC1	nt	nt	2.7%	4.4	nt	21.7
O=C(O)c1ccc(NNC(=S)Nc2cc(C(F)(F)F)ccc2Cl)cc1	3.1%	-14.0%	?	36.1*	-9.7%	59.5*
CC(=O)NC(c1ccc(Cl)cc1Cl)c1ccc2cccnc2c1O (stereo not drawn)	2.7%	-17.5%	?	-1.3	-13.9%	-2.3
O=C(NCCSCc1ccco1)c1ccc(CN2CCOCC2)cc1	-2.4%	1.1%	2.7%	9.4*	0.0%	66.0
COc1ccc(-c2nnn(Cc3ccccc3)n2)cc1OC	3.4%	-3.4%	0.4%	10.6*	1.7%	nt
COc1ccc(C(=O)NCCn2cc(SCc3cc(C)ccc3C)c3ccccc32)cc1	nt	14.9%	nt	nt	-4.4%	nt
COc1ccc(NC(=O)CSCC(=O)NCCc2ccccn2)cc1	3.4%	0.6%	0.2%	10.9	-0.2%	33.7
O=C(/C=C/C(=O)N1CCc2ccccc2C1)N1CCc2ccccc2C1	5.6%	-21.7%	-6.1%	-0.9	1.4%	22.8
COc1ccc(-c2cc(C(=O)N3CCN(C(c4ccccc4)c4ccccc4)CC3)no2)cc1	-4.7%	0.3%	0.1%	5.9	0.9%	14.1
O=C1C(C=Nc2ccccc2O)=C(O)c2ccccc21	?	11.6%	4.9%	31.9*	-11.0%	51.0*
CCc1ccc(-c2nc3cc(NC(=O)c4ccc(F)cc4)ccc3o2)cc1	nt	3.4%	nt	nt	1.3%	nt
CC(C)C(=O)Nc1nc2cc3c(cc2s1)OCCO3	-7.8%	12.6%	-1.3%	55.3*	0.9%	92.8*
CCOC(=O)N[C@H](Cc1c[nH]c2ccccc12)C(=O)Nc1cccc(Cl)c1	nt	0.5%	nt	nt	0.9%	nt
CCOc1nc2c(c(-c3cccs3)c1C#N)Cc1ccccc1-2	3.3%	16.1%	3.6%	-2.9	1.2%	0.2
Cn1c(O)c(C2=NN(C(=O)CCl)C(c3ccccc3)C2)c(=O)n(C)c1=O (stereo not drawn)	8.0%	12.6µM*	?	-4.2	3.6%	-17.5
CCOc1ccc(N(CC)S(=O)(=O)N2CCCC(C(=O)NCc3ccccc3OCC)C2)cc1 (stereo not drawn)	nt	8.2%	nt	nt	1.2%	nt
CCC(=O)C1=C(c2cccc([N+](=O)[O-])c2)N(C(=O)CC)n2c(nnc2C2CCCCC2)S1	nt	22.1%	nt	nt	-8.1%	nt
Cc1ccc(C2=N/C(=C\N3CCCCC3)C(=O)O2)cc1	0.3%	-9.9%	-3.4%	73.4*	-1.0%	142.8*
Clc1ccccc1Cn1nnc(-c2ccccc2)n1	2.1%	nt	5.3%	52.6*	-2.7%	105.0*
O=C(O)c1ccccc1N/C=C\[N+](=O)[O-]	-1.0%	28.2µM*	?	-5.1	-19.1%	29.2
COc1ccc(-c2csc(NC(=S)NC(=O)/C=C/c3ccco3)n2)cc1OC	-0.1%	-5.6%	-6.6%	-1.5	-4.6%	-6.8
O=C(Nc1ccc(C(=O)N2CCOCC2)cc1)c1cccc(Br)c1	-14.1%	1.9%	nt	29.7*	9.7%	68.9
CN(C(=O)c1ccc(N2CCOCC2)c([N+](=O)[O-])c1)C1CCCCC1	6.1%	-14.7%	5.6%	8.8	5.9%	nt
COc1ccc(N2CCN(S(=O)(=O)CCNC(=O)c3ccc(OC(C)C)cc3)CC2)cc1	nt	6.6%	nt	nt	3.3%	nt
SMILES	LmPK inh	Sm TGR block	FBPA Giardia inh	Cycloheximide cs	TbPYK inhibitor	Shiga inhibitor
Cc1ccc(-c2ccc(C(=O)O)o2)cc1Cl	1.8%	-28.5%	24.4%	15.6*	-3.7%	38.0
CC(C)CCNC(=O)CN1C(=O)c2cccnc2Oc2ccccc21	nt	-3.6%	nt	nt	-9.4%	nt
COc1ccc(Nc2oc(COc3ccccc3OC)nc2C#N)cc1	-1.6%	17.8µM*	-8.0%	13.7	-2.7%	24.8
CC(C)OP(=O)(OC(C)C)C1(NS(=O)(=O)c2ccc(Cl)cc2)C=C(Cl)C(=O)C(Cl)=C1	0.0%	0.794µM*	12.0%	1.0	?	9.1
COc1ccc(NC(=S)NC2CCCCCC2)c(OC)c1	1.3%	8.4%	2.9%	-10.4	8.7%	47.7*
N/C(Cc1ccc(Cl)cc1)=N\OC(=O)CCc1ccccc1	nt	nt	nt	nt	-8.0%	nt
CCOC(=O)C1CCN(C(=O)Cc2ccc(C)cc2)CC1	5.7%	-26.0%	3.4%	-2.6	4.6%	21.2
CCn1c(C)nc2cc(C(=O)OC)ccc21	-4.7%	-0.9%	0.1%	3.4	3.2%	9.8
O=C(O)Cc1sc(N/N=C\c2ccncc2)nc1-c1ccccc1	6.7%	0.251µM*	-0.1%	11.1	-18.0%	20.4
COc1ccc(Cn2c(SCc3ccc(C(=O)NCc4cccs4)cc3)nc3ccncc32)cc1	nt	2.3%	nt	nt	-2.2%	nt
COc1ccc(-c2cn3nc(N4CCCC(C(=O)NCc5ccc(Cl)cc5)C4)sc3n2)cc1 (stereo not drawn)	nt	4.8%	nt	nt	2.3%	nt
Cc1ccc(S(=O)(=O)NC(=O)Nc2ccc(N(C)C)cc2)cc1	-26.2%	50.1µM*	nt	55.5*	-28.7%	54.2*
Nc1cc(N)nc(SCCOc2ccccc2)n1	1.2%	4.6%	-0.8%	36.0*	2.2%	55.4*
CCOC(=O)c1cc(/C(C)=N/OC(=O)c2ccc(Cl)cc2)on1	0.9%	-1.4%	1.5%	3.1	0.6%	-16.2
Cc1ccc(C2CN(C)C3(C(=O)Nc4ccccc43)C23COc2ccccc2C3=O)cc1 (stereo not drawn)	7.9%	1.0%	-6.4%	1.4	-3.4%	-13.8
N#CCSc1nc2ccccc2o1	-0.2%	-0.6%	0.3%	0.8	-1.5%	-8.3
Cc1cc(=O)[nH]c(N/N=C/c2ccccc2Cl)n1	-6.3%	6.1%	-7.7%	1.4	-13.6%	-2.3
Cc1ccc2nc3n(c(=O)c2c1)-c1ccccc1C(=O)NC3Cc1ccccc1 (stereo not drawn)	nt	1.6%	nt	nt	nt	nt
COc1ccc(NS(=O)(=O)c2cc3[nH]c(=O)c(=O)[nH]c3cc2C)cc1OC	nt	9.7%	nt	nt	-14.3%	nt
COc1ccccc1C(=O)NNC(=O)c1ccc(Br)o1	0.9%	1.4%	nt	43.9*	5.7%	82.1*
COc1ccc(CCN(C)C(=O)Cn2c(=O)oc3ccccc32)cc1OC	-3.2%	6.4%	2.3%	-0.4	-5.0%	-8.7

Bioassay records deposited in PubChem by National Center for Advancing Translational Sciences (NCATS).
